High-throughput results: PubChem, several laboratories
Sampled rows, rich in hits. Any-hit rate of the full collection: about 27%.
Cav32 inh = blocks human Cav3.2 T-type calcium channel; AID 449739; B-score at 10 µM; Cav3.2-expressing cells, Fluo-4 calcium fluorescence FDSS; stronger effect = lower value; O95180; 100,000 compounds, 4% hits;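 active = single-dose well whose peak fluorescence ratio is a statistical outlier from its plate by either plate-standardised score or position-corrected B-score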
CYP2C9 inhib = blocks human cytochrome P450 2C9 | CYP2C9 Supersomes, luciferin-H conversion, luminescence | inhibition, % at 5 µM | 96,000 compounds, 20% hits | AID 777;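 active = blocking of liver enzyme CYP2C9 beyond about 50% at 5 µM, limit read from the data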
CYP2C19 inhib = inhibitors of human CYP2C19; CYP2C19 Supersomes, luciferin-H EGE luminescence, 30 min; inhibition, % at 5 µM; 96,000 compounds, 21% hits;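 active = CYP2C19 inhibition above a set limit at 5 µM in the primary screen, cut at about 50% in these data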;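 also: plate controls were negative control wells for no effect and 2.5 mM tranylcypromine positive control for full effect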
CYP2C9 activ = increases human cytochrome P450 2C9 activity; recombinant CYP2C9, luciferin-H conversion, luminescence; stronger effect = higher value; factor 1 = untreated enzyme, 0 = blocked; activation factor at 5 µM; 96,000 compounds, 1.4% hits; AID 1024;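 active = activation factor of 2 or more for CYP2C9 at a 5 µM dose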;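 also: 0 = sulfaphenazole-blocked wells and 1 = vehicle-only wells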
CYP2C19 act = activators of human cytochrome P450 2C19 | AID 1025 | P33261 | 96,000 tested, under 10 active | recombinant CYP2C19, luciferin-H EGE luminescence; stronger effect = higher value; 0 = fully inhibited enzyme, 1 = untreated enzyme | activation factor at 5 µM;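 active = activation factor of at least 2 at 5 µM in the primary screen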;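 also: 0 = wells with 2.5 mM tranylcypromine and 1 = vehicle-only wells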
The depositor's hits bear a star; nt = no result shown.

SMILES | Cav32 inh | CYP2C9 inhib | CYP2C19 inhib | CYP2C9 activ | CYP2C19 act
COc1ccc(-c2csc(NC(CO)c3nc4ccccc4n3CCCO)n2)cc1 (stereo not drawn) | -0.0147 | nt | nt | nt | nt
COC(=O)CN1C(=O)COc2ccc(Cl)cc21 | -0.245 | nt | nt | nt | nt
O=c1[nH]c(CN2CCCCC2)nc2ccccc12 | 0.195 | -14.0 | -10.2 | 1.1 | 1.1
Cc1cccc(OCCn2c(CCCO)nc3ccccc32)c1 | -2.73 | 68.3* | 90.9* | 0.3 | 0.1
Brc1ccccc1-c1nnc(CSc2nnc3sc4ccccc4n23)o1 | 1.19 | 23.8 | 79.3* | 0.8 | 0.2
CCOC(=O)Cc1c(C)nc2cc(-c3ccc(C(C)(C)C)cc3)[nH]n2c1=O | 0.0292 | 28.1 | -12.3 | 0.7 | 1.1
O=C(CSc1nnc(-c2cnccn2)n1Cc1ccco1)c1ccc(Cl)cc1 | -0.581 | 59.0* | 26.8 | 0.4 | 0.7
Cn1c(SCc2nc(-c3ccccc3)no2)nnc1-c1ccco1 | 0.683 | 13.5 | 30.0 | 0.9 | 0.7
Cc1nnc(SCC(=O)Nc2ccccc2N2CCOCC2)s1 | 1.58 | nt | nt | nt | nt
COCCn1c(C)cc(C(=O)CSc2nnc(C)s2)c1C | 0.792 | 16.8 | 27.1 | 0.8 | 0.7
Cc1ccc(CSc2nnc(-c3ccccc3N)c(=O)[nH]2)cc1 | 0.167 | 92.3* | 15.1 | 0.1 | 0.8
c1ccc(-c2noc(-c3ccc4c(c3)OCO4)n2)nc1 | 0.152 | 92.0* | 79.4* | 0.1 | 0.2
COC(=O)CN(c1c(C)cccc1C)S(C)(=O)=O | 0.801 | 0.9 | 56.0* | 1 | 0.4
Cc1ccc(C(=O)COC(=O)C2C3C=CC(C3)C2C(=O)OCC(=O)c2ccc(C)c(C)c2)cc1C (stereo not drawn) | -5.08* | 50.9* | 28.8 | 0.5 | 0.7
C=CCOC(=O)c1[nH]c2c(c1C)C(=O)CC(c1cc(OC)c(OC)c(OC)c1)C2 (stereo not drawn) | 0.014 | 87.1* | 61.4* | 0.1 | 0.4
COc1ccc(OC)c(C(=O)CSc2nnc(-c3cccnc3)n2C)c1 | 0.00172 | -12.2 | 71.9* | 1.1 | 0.3
Brc1ccc(-c2nnc(-c3ccco3)o2)cc1 | nt | 5.7 | 15.9 | 0.9 | 0.8
CCn1c(-c2ccccc2O)n[nH]c1=S | 0.345 | 4.1 | 35.3 | 1 | 0.6
N#CCCN(Cc1cccnc1)S(=O)(=O)c1ccc(S(=O)(=O)NC2CCCCC2)cc1 | 0.103 | 40.4 | 59.1* | 0.6 | 0.4
CCOC(=O)/C=C/c1ccc2c(c1)S(=O)(=O)N(c1cccc(OC)c1)[C@H]2CC(=O)OCC | 0.551 | nt | nt | nt | nt
CCCc1cn(S(=O)(=O)c2ccc(OC)cc2OC)nc1N | 0.414 | 12.5 | 48.4 | 0.9 | 0.5
Cc1cccc(C)c1NC(=O)c1ccc(-c2ccc(Cl)cc2Cl)o1 | -4.82* | 24.2 | -0.8 | 0.8 | 1
CC(C)CCNC(=O)CN(C)S(=O)(=O)c1cccc2nsnc12 | -0.578 | 50.2* | 25.4 | 0.5 | 0.7
O=[N+]([O-])c1ccc(S(=O)(=O)N2CCN(Cc3c[nH]c4ccccc34)CC2)cc1 | -2.06 | 15.4 | 13.5 | 0.8 | 0.9
CC(C)(C)NC(=O)c1cc(F)c(F)cc1Cl | 0.415 | 11.1 | -3.7 | 0.9 | 1
CCCN(CCC)C(=O)CC(c1ccccc1)c1ccc(C)cc1O (stereo not drawn) | -5.71* | 51.5* | 42.7 | 0.5 | 0.6
CCOC(=O)c1cnc(SC2CC(=O)N(c3ccc(C)cc3)C2=O)nc1N (stereo not drawn) | 1.03 | 23.0 | -3.2 | 0.8 | 1
COc1ccccc1N(CC(=O)N/N=C/c1ccc(OCC(=O)NCc2ccco2)cc1)S(=O)(=O)c1ccc(C)cc1 | 0.0996 | 95.8* | 88.8* | 0 | 0.1
COc1cccc(NC(C)C(=O)N2CC(C)OC(C)C2)c1 (stereo not drawn) | -0.201 | 10.0 | 5.4 | 0.9 | 0.9
COc1cc(C2C(C#N)=C(C)NC3=C2C(=O)c2ccccc23)cc(OC)c1OC (stereo not drawn) | -2.19 | 97.7* | 28.8 | 0 | 0.7
